Experimental data reported in PubChem BioAssay (Tox21).
A number with no mark means an inactive call. The source made the active and inactive calls. The call rests on the fitted dose curve; in most records, active means well fitted curve in the direction sought with a large enough effect in the repeat runs; inconclusive means weak or mixed curves; inactive means flat fitted curve, though single readings scatter.

Assay: qHTS assay to test for compound auto fluorescence at 460 nm (blue) in HepG2 cells (AID 720687)
Conditions: autofluorescence 405/460 nm, 1 h; series mostly up to 91.3 µM; fluorescence, % of fluorescent control: at the top concentration
Text: U.S. Tox21 Program National Center for Advancing Translational Sciences [NCATS] NIH Chemical Genomics Center [NCGC] U.S. Environmental Protection Agency [EPA] National Institutes of Environmental Health Sciences [NIEHS] National Toxicology Program [NTP] U.S. Food and Drug Administration [FDA] Tox21 Assay Overview: Compound auto fluorescence often interferes with screening of the compound library against various biological targets and signaling pathways. Some of these compounds may have fluorophoric properties. Such properties may interfere with the assay outputs resulting in false positives and/or negatives. To decrease such complications and ensure the compound activities are relevant in terms of biological response, the Tox21 10K compound library was screened for auto fluorescence. From the fluorophores used as reporter signals in our screening assays, the auto fluorescence equivalencies of compounds against three fluorophores have been evaluated: Triamterene, Fluorescein and Rose Bengal sodium for blue, green and red fluorescence, respectively. The fluorescence intensities were measured using Excitation/Emission wavelengths at 405/460nm, 485/535nm and 540/590nm for blue, green and red labels, respectively. This assay includes the blue fluorescence data.
Tox21 Assay Protocol Summary: 2,000 HepG2 cells in 5 uL of culture medium (MEM containing 10% FBS) per well were dispensed into black wall/clear bottom 1536-well plates using a Multidrop Combi Dispenser (ThermoFisher Scientific, Waltham, MA). The assay plates were incubated overnight at 37 C to allow cell attachment to the well bottom, followed by the transfer of 23 nL compound or DMSO vehicle by a pintool work station (Kalypsys , San Diego, CA). After the assay plates were incubated for 1 hr at 37 C and 5% CO2, fluorescence intensities in the assay plates were measured by an Envision (PerkinElmer, Shelton, CT) plate reader using three labels for measuring blue, green and red fluorescence at […] 460, 535 and 590 nm respectively.
On the % scale 0 is the no-effect control and ±100 the full control effect.

Compound	fluorescence, % of fluorescent control	Potency
CCn1c2ccccc2c2cc([N+](=O)[O-])ccc21	0.328%	
CCCC(=O)OC(C)(C)Cc1ccccc1	-0.524%	
C=CCn1c(=O)n(CC=C)c(=O)n(CC=C)c1=O	-0.0314%	
CCCCCC/C=C\CCCCCCCC(=O)O	-0.124%	
O=C(O)c1cc(N=Nc2ccc([N+](=O)[O-])cc2)ccc1O	-0.505%	
O=c1c(O)c(-c2ccc(O)cc2O)oc2cc(O)cc(O)c12	5.91%	
COc1cc(/C=C/c2ccccc2)oc(=O)c1	0.0047% [at 95.7 µM]	
C=C(C)c1cccc(C(=C)C)c1	-0.0724%	
OC1CCCc2ccccc21 (stereo not given)	0.0901%	
CCC(C)(CCC(C)C)C(=O)[O][Sn]([CH3])([CH3])[O]C(=O)C(C)(CC)CCC(C)C (stereo not given)	0.0234%	
CC(C)(C)c1csc(-c2cc3cc(OCc4ccccc4CC(=O)O)ccc3o2)n1	0.031%	
CCCCOC(=O)CO	-0.0937%	
[Cl][Pt-2]([Cl])([Cl])[Cl]	-0.0291%	
Cc1cc(C(C)(C)C)c(O)c(C)c1Cn1c(=O)n(Cc2c(C)cc(C(C)(C)C)c(O)c2C)c(=O)n(Cc2c(C)cc(C(C)(C)C)c(O)c2C)c1=O	0.0108%	
Cc1cccc2cccnc12	-0.0114%	
CCCCCCOC(=O)C(C)CC (stereo not given)	0.0403%	
CCC(=O)OC(=O)CC	0.0034%	
CN(C)C(=O)COC(=O)Cc1ccc(OC(=O)c2ccc(N=C(N)N)cc2)cc1	0.0565% [at 46 µM]	
C=C(CC)C(=O)c1ccc(OCC(=O)O)c(Cl)c1Cl		inactive
O=C(/C=C/c1ccc(O)c(O)c1)O[C@@H](C(=O)O)[C@@H](OC(=O)/C=C/c1ccc(O)c(O)c1)C(=O)O	5.54%	

Compound	fluorescence, % of fluorescent control	Potency
OCCN1CCN(CCCN2c3ccccc3Sc3ccc(C(F)(F)F)cc32)CC1	-0.0383% [at 46 µM]	
CCOC(=O)c1ccc(C2CCC(NC[C@H](O)COc3ccc(O)c(NS(C)(=O)=O)c3)CC2)cc1 (stereo not given in full)	0.149%	
C[Si](Cl)(c1ccccc1)c1ccccc1	-0.009%	
CCCCCCCCCCCCCCCC[N+](C)(C)CC		inactive
Cc1ccc(C)cc1	0.0243%	
Cc1nc2n(c(=O)c1CCN1CCC(c3noc4cc(F)ccc34)CC1)CCCC2	-0.0238% [at 46 µM]	
CC(C)OC(=O)C(O)(CC(=O)O)CC(=O)O	-0.0752%	
COc1c(C)c2c(c(O)c1C/C=C(\C)CCC(=O)OCCN1CCOCC1)C(=O)OC2	0.0918% [at 46 µM]	
Nc1nc2c(ncn2COCCO)c(=O)[nH]1	0.176% [at 18.6 µM]	
CCCCCCCC/C=C\CCCCCCCCN	-0.0129% [at 46 µM]	
FC(F)(F)c1cccc(Cl)c1	-0.0181%	
Sc1nc2ccccc2s1	0.197%	
C=CCCC(=O)/C=C/C1C(C)=CCCC1(C)C (stereo not given)	-0.172%	
Nc1ccc(NCCO)c([N+](=O)[O-])c1	0.002%	
COc1cccc(OC)c1C(=O)O	0.0273%	
O=C1CCCCCCCCCCCCCCCO1	0.1%	
CCC(=O)C(=O)CC	0.032% [at 95.7 µM]	
O=C(O)c1cc(=O)c2ccccc2o1	-0.0153% [at 46 µM]	
Cc1cc(C(C)(C)C)cc(C)c1CC1=NCCN1	0.013% [at 18.6 µM]	
Cc1cc(C)c(/C=C2\C(=O)Nc3ccccc32)[nH]1	1.83% [at 46 µM]	
